Most compounds without a hit are left out; they make up all but 3.8% or so of the library.
TGFb inhibitor – TGF-b pathway inhibition; HepG2 CAGA-GFP TGF-b/SMAD3 reporter, GFP fluorescence, 18 h; TGF-beta stimulated, 500 pg/mL final; Potency, µM (titrated, usually from 46.1 µM), hits mostly inhibitors; 1.2% of 410,000 active; also: nearly all actives have a fitted effect of over 65% in size
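Per well, imaged GFP fluorescence of HEPG2 CAGA-GFP cells gives the signal; cells get compound, then TGF-beta (500 pg/mL final), 18 h at 37 degrees C; %Activity versus -TGF-beta and +DMSO controls.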
HT1080-NT tox – kills 2HG-producing HT-1080-NT fibrosarcoma cells; HT-1080-NT fibrosarcoma viability, CellTiter-Glo ATP luminescence, 48 h; Potency, µM (titrated, usually from 46.1 µM), actives largely listed as cytotoxic; 1.6% of 360,000 active; AID 686970;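 also: NT is the 2HG producing partner of a matched IDH1 knockdown line; nearly all actives have a fitted effect of over 55% in size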
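Luminescent CellTiter-Glo readout after 48 hours of compound exposure at 37 degrees C defined viability of HT-1080-NT cells. Activity was normalized to DMSO wells and cell-free media wells; concentration-response curves were fitted and assigned curve classes.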
HT1080 IDH1KD tx – kills HT-1080 cells with IDH1 knockdown | HT-1080 IDH1 knockdown viability, ATP luminescence, 48 h | 2% of 360,000 active | Potency, µM (series often up to 46.1 µM), actives largely listed as cytotoxic
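Cytotoxicity counter-line: IDH1KD HT-1080, 48 h, CellTiter-Glo. Curves classed by r2, magnitude and activity.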
ATXN viability – cell viability loss in ATXN counter-screen | S2 cells (HEK-293 line with an ATXN2-luciferase reporter) viability, CellTiter-Fluor protease fluorescence, 24 h | Potency, µM (highest dose often 56.7 µM), most hits filed as cytotoxic | 0.49% of 400,000 active; also: nearly all actives have a fitted effect of over 40% in size
HepG2 tox – HepG2 cytotoxicity, counter-screen for TGF-b inhibitors | HepG2 CAGA-GFP viability, ATP luminescence, 18 h | 0.76% of 410,000 active | Potency, µM (titrated, usually from 46.1 µM), most hits filed as cytotoxic
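HepG2 CAGA-GFP cells (1000/well, DMEM with 1% FBS) received compound, then TGF-beta at 500 pg/mL final, and were incubated 18 hours at 37 degrees C. Viability was read by CellTiter-Glo luminescence. Media-only wells were set as complete cell-killing and DMSO as no toxicity.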
ATXN2 expr inh – reduces ATXN2 reporter expression in HEK-293 cells | HEK-293 ATXN2-luciferase reporter, luminescence, 24 h | 0.72% of 360,000 active | Potency, µM (doses to about 57 µM), usual class: inhibitors; also: nearly all actives have a fitted effect of over 55% in size
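ATXN2-luciferase reporter cells (luciferase flanked by upstream and downstream ATXN2 gene portions) were treated 24 h at 37 °C with compounds at up to 57 uM. SteadyGlo luminescence gave expression; GF-AFC fluorescence gave viability.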
A number is an active result; n = inactive; u = inconclusive; x = not tested or not shown. Calls follow the shape of the dose curve; as a rule, active = well fitted curve in the direction sought with a large enough effect; inconclusive = small, poorly fitted or top-dose-only effect, or another doubt; inactive = no such curve, though single readings can be large; an effect the other way counts as inactive or inconclusive.

SMILES	TGFb inhibitor	HT1080-NT tox	HT1080 IDH1KD tx	ATXN viability	HepG2 tox	ATXN2 expr inh
O=S(=O)(Nc1ccc2c3c(cccc13)CC2)c1ccccc1	u	n	n	n	n	x
CN(C)CCCN(C(=O)c1ccc(S(=O)(=O)N2CCc3ccccc3C2)cc1)c1nc2ccc(F)cc2s1	u	u	16µM	u	n	u
COc1cnc(-c2ccccn2)nc1Sc1c(Cl)cccc1Cl	n	16µM	7.9µM	u	n	u
CC1(C)N=C(N)N=C(N)N1c1ccc(Cl)cc1	x	x	x	n	x	x
Cc1csc(N(C)C(=O)CSc2nnc(COc3cccc4ccccc34)o2)n1	u	6.3µM	u	n	n	u
CCOC(=O)C1=CC[C@@H](c2ccccc2)N(S(=O)(=O)c2ccc(C)cc2)[C@H]1C#N	u	16µM	u	u	n	n
COC(=O)C1=CN(c2ccc(F)cc2)C(N)=C(C#N)C1c1cccc(F)c1 (stereo not drawn)	x	u	23µM	x	x	x
COc1ccc(C2NC(=O)c3ccccc3N2)c(OC)c1OC (stereo not drawn)	n	n	u	n	n	x
Cc1nc2c(-c3ccc(Cl)cc3)c(C)[nH]n2c(=O)c1Cc1ccccc1	11µM	u	u	u	10µM	u
Cc1ccccc1NC(=O)/C=C/c1ccc([N+](=O)[O-])s1	7.1µM	4.1µM	3.7µM	10µM	7.9µM	10µM
CCCN(CCC)CC(O)Cn1cc(/C=C/C(=O)c2ccccc2)c2ccccc21 (stereo not drawn)	u	u	14.6µM	u	12.6µM	n
CC(NC(=O)C1CCN(Cc2ccc(Oc3ccccc3)cc2)CC1)c1cccc2ccccc12 (stereo not drawn)	u	u	10µM	u	n	n
COc1ccccc1NC(=S)NCCc1c[nH]c2ccccc12	n	n	n	n	n	n
COc1ccc(C(=O)CSC#N)cc1OC	u	u	20.6µM	n	n	n
COc1ccc(C(=O)COC(=O)c2ccc(OC)c(OC)c2)cc1OC	n	n	n	n	n	n
Cc1ccc(C(C)C)c(OCc2ccc(C(=O)N/N=C/c3cccc(O)c3O)cc2)c1	u	9.2µM	u	n	n	3µM
Nc1ccc(C(=O)N/N=C\c2cc(N=Nc3cccc4ccccc34)ccc2O)cc1	n	u	11.6µM	u	n	5.62µM
COc1cc(OC)cc(C(=O)Nc2ccc3c(c2)N(C2CCCC2)C(=O)c2ccccc2S3)c1	n	x	x	n	n	n
COc1ccc(CNC(=O)Nc2nc(C(N)c3ccccc3)cs2)cc1 (stereo not drawn)	n	u	u	n	n	n
COc1ccc(NC(=O)Cn2nnc(-c3ccccc3NC(=O)c3cccs3)n2)cc1	n	u	u	u	n	u
Cc1ccc(-c2nnc3ccccc3c2C(=O)Nc2ccc(C)c(F)c2)cc1	n	x	x	x	n	x
Cc1nn2c(=O)cc(COc3ccc(/C=C(\C#N)C(=O)Nc4ccc(F)cc4)cc3)nc2s1	n	x	x	n	n	n
Cc1c(C(=O)NCc2cccnc2)oc2ccc(S(=O)(=O)N3CCCCC3)cc12	n	u	14µM	n	n	n
COc1cccc(/C=N/NC(=O)CSCC(=O)Nc2ccccc2)c1O	n	4µM	2µM	n	n	28µM
Oc1ccccc1/C=N/Nc1nccnc1Cl	n	u	u	u	n	u
SMILES	TGFb inhibitor	HT1080-NT tox	HT1080 IDH1KD tx	ATXN viability	HepG2 tox	ATXN2 expr inh
COc1cc(Nc2ncc3c(n2)CCN(Cc2cc(Br)cs2)C3)cc(OC)c1	u	x	x	n	n	n
Brc1ccc(/C=N/Nc2ccccn2)cc1	u	n	n	n	n	n
Cc1cccc2[nH]cc(/C=C3/C=Nc4ccccc43)c12	u	x	x	x	n	x
Cc1cccc(CC(Cc2nc3ccccc3[nH]2)c2nc3ccccc3[nH]2)c1 (stereo not drawn)	u	18µM	26µM	u	n	u
Cn1ncc2c(Nc3cccc(Cl)c3)nc(Nc3cccc(Cl)c3)nc21	u	15µM	21µM	n	22µM	u
Cc1ccccc1NC(=O)c1sc2nc(-c3ccncc3)ccc2c1N	n	x	x	n	n	20µM
CCCCCCCCCCCCOC(=O)N1CCN(/[N+]([O-])=N/Oc2ccc([N+](=O)[O-])cc2[N+](C)=O)CC1	n	x	x	x	n	x
O=C(CCCCC(=O)NN=Cc1ccccc1O)NN=Cc1ccccc1O	n	u	6.5µM	n	n	u
CC(=O)N1CCC[C@H]1C(=O)NCC1Cc2cc(C)cc(-c3ccc(Cl)cc3)c2O1 (stereo partly drawn)	x	x	x	n	x	x
CCOC(=O)c1[nH]c(C)c(C(=O)N2CCN(c3ccccc3)CC2)c1C	n	n	n	n	n	n
Cc1cc(C)nc(NN=C(c2ccccc2)c2ccccc2)n1	11µM	n	n	n	n	x
COc1cccc(-c2nc(CS(=O)(=O)CC(=O)Nc3c(C)cccc3C)c(C)o2)c1	n	n	n	u	n	n
COc1ccc(CN2CCOc3ccc(C(O)c4cccnc4)cc3C2)c(OC)c1OC (stereo not drawn)	x	x	x	n	x	x
C=CCn1c(SCc2c(C)noc2C)nc2ccccc2c1=O	n	0.562µM	0.316µM	u	n	u
O=C(Nc1nc(=O)c2ccccc2s1)c1ccc(Cl)cc1	n	n	n	n	n	n
c1ccc(CCn2c3ccccc3c3nnc(SCc4ccc5nonc5c4)nc32)cc1	n	u	7.1µM	n	n	n
CC1=C(C(=O)Nc2cc3cn[nH]c3cc2F)C(c2ccc(C(F)(F)F)cc2)CC(=O)N1 (stereo not drawn)	x	x	x	x	x	n
CCCCn1c(=O)[nH]c(=O)c2c1nc(-c1ccc(OC)c(Br)c1)n2CC(C)C	u	29µM	23µM	u	n	u
Cc1ccc(S(=O)(=O)c2nc(Nc3ccccc3)sc2Cl)cc1	u	n	n	n	n	n
O=C(NCC1(N2CCOCC2)CCCCC1)c1cnn(-c2nccc(-c3cccs3)n2)c1C1CC1	x	x	x	n	x	x
CC1CCN(Cc2c(C(=O)N/N=C/c3cc(Br)ccc3O)nnn2-c2nonc2N)CC1	u	3.66µM	2.31µM	u	n	u
Cc1c2cnn(-c3ccccc3)c(=O)c2c(C)n1CC(=O)NCc1ccccc1Br	x	x	x	x	n	x
Cc1ccc(NC(=O)c2sc3nc4c(cc3c2N)CN(Cc2ccccc2)CC4)cc1	n	x	x	u	n	u
CCc1cc(=S)n2c([nH]c3ccccc32)c1C#N	7.9µM	u	u	x	n	u
NC(Cc1ccc(Cl)cc1)c1csc(Nc2nccc(C(F)(F)F)n2)n1 (stereo not drawn)	u	16µM	23µM	n	n	u
CN(C)c1ccc(C=NC2CCc3ccccc32)cc1 (stereo not drawn)	n	x	x	x	n	x
O=C(NCc1ccco1)c1ccc2c(c1)N(Cc1ccccc1)C(=O)c1ccccc1S2(=O)=O	x	x	x	x	n	x

Compound activity as filed in PubChem BioAssay.
